Data taken from PubChem BioAssay AID1917 (Vanderbilt High Throughput Screening Facility, 2009).
Out of some 3,000 compounds screened, about 1,600 (53%) were called active. Roughly 10% stayed inconclusive and do not appear here.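 Rule for the calls: active = Flux at 10 µM at least 3 SD below or above vehicle control mean in one or both replicates; inconclusive = no clear call, values can overlap the other calls; inactive = the rest.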 So high a share suggests a set chosen from earlier hits. Only a sample is shown.

The compounds below were run against ATP-sensitive inward rectifier potassium channel 1 (Homo sapiens) (UniProt P48048) (assay: ROMK channel modulator hit retest, confirmation, cell-based, thallium flux, duplicate, resupplied hits (AID 1917)). Settings: fluorescence ratio, at 10 µM, stronger effect = lower value.
Chain of ATP-sensitive inward rectifier potassium channel 1 (Homo sapiens) (P48048 whole entry, looked up): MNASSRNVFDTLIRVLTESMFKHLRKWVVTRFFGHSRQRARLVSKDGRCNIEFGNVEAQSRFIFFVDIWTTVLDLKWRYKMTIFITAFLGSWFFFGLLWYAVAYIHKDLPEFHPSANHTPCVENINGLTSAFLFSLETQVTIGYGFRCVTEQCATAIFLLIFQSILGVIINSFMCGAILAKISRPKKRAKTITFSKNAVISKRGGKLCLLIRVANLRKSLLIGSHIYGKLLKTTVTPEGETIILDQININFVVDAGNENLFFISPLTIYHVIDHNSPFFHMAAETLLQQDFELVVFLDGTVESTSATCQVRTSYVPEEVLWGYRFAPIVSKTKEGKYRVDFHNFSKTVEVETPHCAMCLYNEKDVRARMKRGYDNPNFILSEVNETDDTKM

Structure (SMILES) | normalized thallium flux (F/F0 slope)
Cc1nnnn1/C(=C\c1ccccc1)C(=O)OCC(=O)N1CC2(C)CC1CC(C)(C)C2 (stereo not drawn) | 0.0442 (active)
CCOC(=O)Cc1csc(SCC(=O)NC(C)C23CC4CC(CC(C4)C2)C3)n1 (stereo not drawn) | 0.0513 (active)
CC1CCCN(S(=O)(=O)c2ccc(N(C(=O)c3cnccn3)C(C(=O)NC3CCCCC3)c3cccs3)cc2)C1 (stereo not drawn) | 0.0633 (active)
CNC(=O)/C(C#N)=C/c1c(F)cccc1Cl | 0.0423 (active)
CCCCCCCCCCOC(=O)C[N+](C)(C)CC1CCCCC1O (stereo not drawn) | 0.0597 (active)
O=C(/C=C/Sc1ncn[nH]1)c1ccc(Cl)cc1 | 0.0389 (active)
COc1ccccc1N1CCN(CCCCOc2ccc(F)cc2)CC1 | 0.0581 (active)
CCOc1ccc(-n2cnnn2)cc1S(=O)(=O)N1CCC(C)CC1C (stereo not drawn) | 0.0657 (active)
Cc1cccc(-n2c(SCC(=O)Nc3cccc(S(=O)(=O)NC4=NCCCCC4)c3)nc3ccccc3c2=O)c1C | 0.0482 (active)
CS(=O)(=O)c1ccc(Cl)c(NC(=O)Nc2ccccc2)c1 | 0.0706 (inactive)
COCCNC(=O)/C(C#N)=C/c1cccc(OCc2ccccc2)c1 | 0.042 (active)
O=C(Nc1nnc(SCc2ccccc2Cl)s1)c1cccc([N+](=O)[O-])c1 | 0.0638 (active)
COC(=O)C[n+]1cccc2ccccc21 | 0.0529 (active)
O=C(/C=C/c1ccc(Cl)c([N+](=O)[O-])c1)c1cccnc1 | 0.0474 (active)
O=C(Nc1ccc(N2CCOCC2)cc1)c1ccc(-c2ccccc2[N+](=O)[O-])o1 | 0.108 (active)
CCC(C)(C)n1nnnc1C(c1cccs1)N1CCN(c2nc3ccccc3s2)CC1 (stereo not drawn) | 0.0713 (inactive)
O=C(O)c1ccc2c(c1)C(=O)N(c1ccc(/C=C/C(=O)c3ccccc3)cc1)C2=O | 0.0504 (active)
Cc1nc2ccccc2nc(=O)c1NNc1ccc([N+](=O)[O-])cc1 | 0.0842 (inactive)
CC(NC(=O)CC1SC(N)=NC1=O)c1ccccc1 (stereo not drawn) | 0.087 (inactive)
CCCC(c1nnnn1C(C)(C)C)N1CCN(Cc2ccccc2)CC1 (stereo not drawn) | 0.0716 (inactive)
COc1ccc(C2=CC(c3cccc(OC)c3)n3nnnc3N2)cc1 (stereo not drawn) | 0.0704 (inactive)
Cc1ccc(S(=O)(=O)C2(S(=O)(=O)c3ccc(C)cc3)CCCC2)cc1 | 0.0776 (inactive)
CCOC(=O)C1=C(C)N=c2s/c(=C\C(=O)OC)c(=O)n2C1c1ccc(OC)cc1 (stereo not drawn) | 0.0406 (active)
